The values that follow come from PubChem BioAssay AID602252 (Broad Institute, 2012).

Structures are written as SMILES. Out of some 300,000 compounds screened, about 2,700 (0.9%) were called active. The sample as a whole holds a higher share of actives than the screen did. A number with no mark means an inactive call.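 Rule for the calls: active = mean inhibition of at least 30% with at least half of replicates also reaching 30%; inconclusive = no clear call, values can overlap the other calls; inactive = the rest.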

The target in the assay is Golgi-associated PDZ and coiled-coil motif-containing protein (Homo sapiens) (UniProt Q9HD26). In words: untagged CAL PDZ binding inhibitors, primary screen, biochemical, fluorescence polarization, HTS (AID 602252).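 Note: 0% = DMSO neutral control and 100% = excess unlabeled competitor peptide PRC23.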 As to conditions: purified CAL PDZ, TMR-peptide fluorescence polarization, 1 h; at 24.9 µM; hits give high values. (In general: Fluorescence polarisation rises when a labelled molecule tumbles more slowly, as on binding a larger partner.)
`CC(OC(=O)CCCOc1ccccc1)C(=O)Nc1ccc(Cl)cn1` (stereo not drawn): the inhibition is -3.1%.

For `C/C(=N/NC(=O)c1cc(Cl)ccc1O)C12CC3CC(CC(C3)C1)C2`, the inhibition is 0.948%.

Take `O=C(N/N=C/c1ccc(OC(=O)c2ccccc2Cl)cc1)c1ccc(O)cc1`: the inhibition is -4.63%.

Regarding `C=CC[C@@H](CC(=O)N[C@H](CO)Cc1ccccc1)C(=O)N[C@H](C)COC(=O)[C@@H](CC=C)Cc1ccc(F)cc1`, the inhibition was 4.91%.

On to `COc1cc(C)ccc1OCC(=O)OCC(=O)c1ccc[nH]1`, for which the inhibition was 3.54%.

As for `O=C1OC(Oc2ccc(Br)cc2)(c2ccccc2)c2ccccc21` (stereo not drawn), the inhibition is -1.95%.

In the case of `Cc1cccc(OCC(O)CN2CCN(S(=O)(=O)c3ccc(C)cc3C)CC2)c1` (stereo not drawn), the inhibition is 1.68%.

Take `Cc1ccc(C(=O)NCC(c2cccs2)N(C)C)cc1S(=O)(=O)N1CCOCC1` (stereo not drawn): the inhibition is 47.1% (active).

As to `CCC(CO)Oc1cc(NC(=O)c2cccc3ccccc23)c2ncn(C(C)C)c2c1` (stereo not drawn), the inhibition is -1.65%.

Take `O=C(Nc1ccccc1)/C(=C\c1ccco1)NC(=O)c1ccco1`: the inhibition was -6.57%.

Consider `CC(=O)Nc1ccc(S(=O)(=O)NCC(=O)OCC(=O)c2ccc[nH]2)cc1`, for which the inhibition is -5.59%.

As to `COc1ccc(CNCCCNCc2ccc(OC)c(OC)c2)cc1OC`, the inhibition is 2.4%.

On to `O=C(Cc1ccc(S(=O)(=O)N2CCOCC2)s1)Nc1ccc(Br)c(C(F)(F)F)c1`, for which the inhibition is -2.21%.

Regarding `Cc1cccc(OCc2nnc(SCc3nc4cc(C(F)(F)F)ccc4c(=O)[nH]3)o2)c1`, the inhibition was 1.6%.

Regarding `COc1ccc(S(=O)(=O)N2C[C@H]3CON(C)[C@H]3C[C@H]2c2cccc(Br)c2)cc1`, the inhibition is -1.19%.

As to `CCOc1ccc(C(=O)NCC(=O)N2CCCCCCC2)cc1OCC`, the inhibition was 2.87%.

As to `CCOc1ccc(NC(=O)CN(C)CC(=O)Nc2cccc(Cl)c2C)cc1OCC`, the inhibition was -7.09%.

As to `O=C(CNC(=O)c1ccccc1F)OCC(=O)c1c[nH]c2ccccc12`, the inhibition is 53.7% (active).

As to `COc1cccc(/C=C2/SC(=S)N(CC(=O)NC3C=CS(=O)(=O)C3)C2=O)c1` (stereo not drawn), the inhibition is -6.25%.

Regarding `C=CC(COCc1ccccc1)N(CC(=O)OC)S(=O)(=O)c1cc(Br)ccc1OC` (stereo not drawn), the inhibition is -5.08%.

Turning to `C=CC[C@H](CC(=O)N(CCO)Cc1ccccc1)C(=O)N[C@@H](COC(=O)[C@@H](CC=C)Cc1ccc(F)cc1)Cc1ccccc1`, the inhibition was -5.7%.

On to `COc1ccccc1-c1nnc2n1N=C(c1ccc(OC(F)F)c(OCC3CC3)c1)CS2`, for which the inhibition was -1.27%.

In the case of `CCCCNC(=O)C(C)N(CCN(C)C)C(=O)CCCN1C(=O)NC(c2ccc(Cl)cc2)C(C(=O)OCc2ccccc2)=C1C` (stereo not drawn), the inhibition is -4.12%.

Take `CC(=O)Nc1ccc(NC(=O)COc2ccc(-c3ccccc3)cc2)cc1`: the inhibition is -4.37%.

Turning to `O=C(c1cc(S(=O)(=O)N2CCOCC2)ccc1Cl)N1CCOCC1`, the inhibition was -1.76%.

For `O=[N+]([O-])c1ccc(C=NN=Cc2ccc([N+](=O)[O-])cc2)cc1`, the inhibition was 76.3% (active).

With `Cc1ccc2nc(C)cc(N/N=C/c3ccc(F)cc3)c2c1`, the inhibition was -0.859%.

Take `Cc1c(Cl)cccc1NC(=S)NCc1ccc2c(c1)OCO2`: the inhibition was 51.1% (active).

As for `CCCCNC(=O)c1ccc(-n2c(=S)[nH]c3ccccc3c2=O)cc1`, the inhibition is 41.5% (active).

`O=C(CSc1cccc[n+]1[O-])c1ccc(-c2ccccc2)cc1`: the inhibition is 0.814%.

For the compound `CC[C@@H]1CCCCc2ccccc2[C@@H](C(=O)C[C@H](O)CC(C)=O)OC1=O`, the inhibition was 1.2%.

Consider `C(#CCN1CCOCC1)CCCN1CCOCC1`, for which the inhibition is -3.29%.

As for `Cc1ccc(CS(=O)Cc2ccc(C(=O)N3CCOCC3)o2)cc1` (stereo not drawn), the inhibition is 61.7% (active).

Regarding `COc1ccc(/C=C(/NC(=O)c2ccccc2)C(=O)Nc2cccc(C(=O)O)c2)cc1`, the inhibition was -4.34%.

Regarding `CSc1ncccc1C(=O)NCC(c1ccco1)N1CCCCC1` (stereo not drawn), the inhibition is 63.8% (active).

`COc1ccc2c(CC(=O)Nc3nnc(C4CC4)s3)coc2c1`: the inhibition was -1.76%.

On to `CCn1c(SCC(=O)Nc2ccc(S(=O)(=O)Nc3onc(C)c3C)cc2)nnc1-c1ccccc1`, for which the inhibition is 30.7% (active).

Turning to `CCNC(=S)Nc1ccc(OC(F)(F)F)cc1`, the inhibition was -0.766%.

Regarding `O=C(Nc1ccc(NC(=O)c2ccccc2F)cc1)c1ccccc1F`, the inhibition was 4.51%.

Consider `Cc1cc(N/N=C/c2ccccc2F)c2ccccc2n1`, for which the inhibition was 30.5% (active).

Regarding `O=C(O)c1ccc(/C=C2\SC(=S)N(NC(=O)c3ccc(Br)cc3)C2=O)cc1`, the inhibition is 15.4%.

Take `O=C(O)CN1CCN(C(c2ccccc2)c2ccccc2)CC1`: the inhibition was 0.69%.

As to `COc1ccc(OCc2cc(C(=O)N3CCCC3)no2)c2ccccc12`, the inhibition was -4.16%.

For the compound `COc1ccc(/C=C/C(=O)OCC(=O)N2CCN(S(=O)(=O)c3ccc(C)cc3C)CC2)cc1OC`, the inhibition was 6.76%.

`Clc1ccc(C[n+]2cc(-c3ccc(Cl)cc3)n3c2CCC3)cc1`: the inhibition is 36.9% (active).

Consider `CCC(C)NC(=O)CN(C1CCCCC1)S(C)(=O)=O` (stereo not drawn), for which the inhibition is 7.29%.

For the compound `Cc1ccc(C(=O)Nc2ncccc2C)cc1S(=O)(=O)N1CCOCC1`, the inhibition is -3.36%.

For the compound `O=C1NC[C@@H](c2ccccc2)OC(=O)[C@H](Cc2ccc(F)cc2)CC/C=C/C[C@H]1CC(=O)N(CCO)Cc1ccccc1`, the inhibition is -2.15%.

`Cc1cccc(NC(=S)N2CCC(C(=O)c3ccc(F)cc3)CC2)c1`: the inhibition was -2.74%.

In the case of `Cc1ccc(C(=O)Nc2ccccc2-c2ccccc2)cc1S(=O)(=O)Nc1ccccc1`, the inhibition is -1.73%.

Consider `COc1cc(C(=O)OCC(=O)NC23CC4CC(CC(C4)C2)C3)cc(OC)c1OC`, for which the inhibition is -3.34%.

`COc1cc(OC)cc(-c2nnc(N(C)C(=O)c3ccncc3)s2)c1`: the inhibition is -5.84%.

As to `CS(=O)(=O)c1sc(C(=O)NC(=S)Nc2ccc(OC(F)(F)F)cc2)c2c1C=CCC2`, the inhibition is 106% (active).

As to `O=C(O)CN(Cc1ccco1)S(=O)(=O)c1ccccc1`, the inhibition was -2.04%.

For the compound `OCCC1CN(Cc2ccc3nsnc3c2)CCN1C1CCCC1` (stereo not drawn), the inhibition is 2.19%.

As for `O=C(COc1ccc(/C=N/NC(=O)c2ccc(O)cc2)cc1)Nc1ccc([N+](=O)[O-])cc1`, the inhibition was -1.35%.

For the compound `Cc1ccc(NC(=S)N2CCCC(c3ccccc3)=N2)cc1`, the inhibition was 38.9% (active).

On to `O=[N+]([O-])c1cccc(C=NN=Cc2ccccc2O)c1`, for which the inhibition is 6.22%.

`C[C@H](NC(=O)c1ccccc1)C(=O)OCC(=O)c1c[nH]c2ccccc12`: the inhibition is -2.85%.

As for `CN(C(=O)c1ccno1)c1nnc(-c2cccnc2)s1`, the inhibition was 79.5% (active).

Consider `Cc1csc(SCC(=O)N(c2ccccc2)C(C)C)n1`, for which the inhibition is -3.25%.

`CCN1CCN(CCNC(=O)c2ccc(/C=C3/Sc4ccccc4N(Cc4cccc(C)c4)C3=O)cc2)CC1`: the inhibition is -8.21%.

In the case of `CC(CN1CCOCC1)OC(=O)c1ccc(C(C)(C)C)cc1` (stereo not drawn), the inhibition was -3.82%.

In the case of `COc1ccc(CC(=O)Nc2nc(-c3ccc(F)c(F)c3)cs2)cc1OC`, the inhibition was -3.84%.

For `CN1CCC(N(C)C(=O)c2ccc(Cl)c(S(=O)(=O)Nc3ccc(Cl)cc3)c2)CC1`, the inhibition is 4.93%.

Take `CCOc1nc(OCC)nc(-n2cc(-c3ccccc3)nn2)n1`: the inhibition was 145% (active).

In the case of `Cc1ccc(C(=O)C[n+]2cc(-c3ccccc3)n3c2CCCCC3)cc1`, the inhibition is -2%.

Consider `C=CCn1c(=O)c(C(=O)Nc2ncccc2O)c(O)c2ccccc21`, for which the inhibition is -2.5%.

Broadly, the inhibition is the drop in the measured response relative to a control, in per cent.
